Here are results for 5 compounds from PubChem BioAssay (NCATS).

A number with no mark means an inactive call. Results filed as inconclusive are left out. Calls of active or inactive are those of the source. Unless noted, the call rests on the fitted dose curve; in most records, active means well fitted curve in the direction sought with a large enough effect; inconclusive means small, poorly fitted or top-dose-only effect, or another doubt; inactive means no such curve, though single readings can be large; an effect the other way counts as inactive or inconclusive. Bounds are passed on as bounds.

Experiment [1] is described as follows: AP1 Signaling Pathway (AID 357; active means well fitted curve in either direction with a large enough effect, not every such curve was filed as active; further: on the % scale 0 is the no-effect control and ±100 the full control effect). The settings on record: ME-180 (cervical carcinoma) AP-1-bla reporter, EGF-induced, beta-lactamase ratio, 5 h; at 17.2 µM (top of the series) unless noted. Summed up: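 Read-out was the 460nm/530nm emission ratio (excitation 405nm) after CCF4 loading for 2.5 hours at room temperature. Cells carried an AP-1-driven beta-lactamase reporter, were stimulated with EC50 EGF plus compound for 5 hours, and AC50 values came from titrations.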

A short description of experiment [2]: NFAT Signaling Pathway (AID 444; active means well fitted curve in either direction with a large enough effect, not every such curve was filed as active;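 further: carbachol stimulus at about its EC50 of 1 µM final; on the % scale 0 is the no-effect control and ±100 the full control effect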). The following applies: Jurkat NFAT-bla M1, carbachol, beta-lactamase ratio, 5 h; at 17.2 µM (top of the series) unless noted. In a few lines:
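Read-out: CCF4 FRET ratio (460 nm/530 nm) after 1 h RT dye loading, used for %activity and AC50 from titration series. Cells: Jurkat NFAT-β-lactamase/M1 line, treated with compound plus 1 uM carbachol for 5 h, 37 °C.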

The nature of experiment [3]: Stat Signaling Pathway (AID 446; active means well fitted curve in either direction with a large enough effect, not every such curve was filed as active;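 further: ME-180 cervical cancer cells given 40 pM IL-6 alongside compound; SIE-controlled beta-lactamase reporter measured as 460/530 nm FRET emission ratio; on the % scale 0 is the no-effect control and ±100 the full control effect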). Summed up: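 IL-6/STAT signaling read in ME-180 cells via an SIE beta-lactamase reporter. Stimulus was 40 pM IL-6 (its AC50) for 5 hrs, so both activation and inhibition register.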
Experiment [4] deals with Glucocorticoid receptor (Homo sapiens) (UniProt P04150). Nature of the experiment: GR-GFP Redistribution (AID 450;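 active means compounds whose dose series gives a full or clear partial fitted curve of increased nuclear translocation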; further: potency means the concentration at half of the fitted maximal effect). The settings on record: U2OS GR-GFP nuclear translocation, laser cytometry, 2 h.
Chain of Glucocorticoid receptor (Homo sapiens) (P04150 whole entry, looked up, the tested form may be a part): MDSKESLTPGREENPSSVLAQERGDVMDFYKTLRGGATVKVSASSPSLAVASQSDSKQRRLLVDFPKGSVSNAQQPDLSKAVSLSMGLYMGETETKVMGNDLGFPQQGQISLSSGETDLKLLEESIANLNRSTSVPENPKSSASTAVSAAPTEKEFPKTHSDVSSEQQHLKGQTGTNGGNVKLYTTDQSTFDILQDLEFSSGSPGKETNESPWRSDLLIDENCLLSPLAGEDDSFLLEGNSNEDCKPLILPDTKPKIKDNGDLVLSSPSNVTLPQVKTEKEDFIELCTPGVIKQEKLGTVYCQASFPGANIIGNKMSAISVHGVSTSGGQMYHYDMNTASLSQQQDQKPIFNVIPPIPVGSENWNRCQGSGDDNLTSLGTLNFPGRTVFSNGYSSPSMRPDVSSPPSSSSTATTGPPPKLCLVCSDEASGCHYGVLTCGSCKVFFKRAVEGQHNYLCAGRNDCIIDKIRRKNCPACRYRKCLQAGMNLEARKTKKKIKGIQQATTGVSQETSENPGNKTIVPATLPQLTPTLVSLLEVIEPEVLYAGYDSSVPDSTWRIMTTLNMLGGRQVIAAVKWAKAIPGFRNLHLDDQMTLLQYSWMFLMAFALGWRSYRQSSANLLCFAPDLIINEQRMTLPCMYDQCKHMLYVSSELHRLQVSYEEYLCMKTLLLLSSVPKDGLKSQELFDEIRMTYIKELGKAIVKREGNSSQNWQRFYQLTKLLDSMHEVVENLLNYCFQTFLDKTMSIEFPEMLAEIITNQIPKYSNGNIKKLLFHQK
Experiment [5] concerns the target Cytochrome P450 1A2 (Homo sapiens) (UniProt P05177). Nature of the experiment: p450-cyp1a2 (AID 410; calls by dose curve; further: potency means the concentration at half of the fitted maximal effect;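 on activity change, negative = inhibition: -100% = full effect of reference inhibitor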). Summed up:
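Human CYP1A2 (20nM) demethylated Luciferin-ME at its Km (100uM) in 100mM KPO4. After 10 min compound preincubation, NADPH regeneration ran the reaction 60 min at room temperature. Luciferin was read by luminescence, normalized to 57 uM furafylline.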

Experiment [6] has as its target Glucocorticoid receptor (Homo sapiens) (UniProt P04150). Nature of the experiment: GR-EFC Redistribution (AID 451; calls by dose curve; further: potency means the concentration at half of the fitted maximal effect). The following applies: CHO-K1 GR-EFC translocation, beta-gal luminescence, 2 h. In a few lines: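 Translocation of GR-ED fusion to nuclear EA restores b-gal, read by luminescence after 1 h room-temperature detection. Engineered CHO-K1 biosensor cells, 1,000/well, exposed 2 h at 37 C to titrations up to 46 uM final.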

For experiment [7], the target named is 3',5'-cyclic-AMP phosphodiesterase 4B (Homo sapiens) (UniProt Q07343). Nature of the experiment: qHTS Assay for Inhibitors of PDE-IV (AID 607; active means well fitted activation curve with a large enough effect in the main read-out, with a control signal flat, not every such curve was filed as active; further: % of control where 0% means no effect). In a few lines:
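Live HEK293 cells with a modified cyclic nucleotide-gated (CNG) channel report intracellular cAMP via membrane-potential dye fluorescence (ex 535/em 590 nm). Endogenous PDE-IV was targeted. Compounds were tested at up to 22.9 uM final; RO 20-1724 100 uM served as control.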
For orientation: In qHTS, concentration-response curves come from the screen itself.

Experiment [8] has as its target Cytochrome P450 3A4 (Homo sapiens) (UniProt P08684). Kind of experiment: qHTS Assay for Activators of Cytochrome P450 3A4 (AID 885). Further: nearly all actives have a fitted effect of over 65% in size. Summed up: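 Quantitative HTS format: compounds preincubated with 20nM human CYP3A4 and Luciferin-PPXE substrate at KM, reaction started by NADPH regeneration, stopped after 60 min, luciferase luminescence read 20 min later.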
Experiment [9] can be described thus: qHTS Assay for Identification of Small Molecule Antagonists for Thrombopoietin (TPO) Signaling Pathway (AID 918). Further: potency means the concentration at half of the fitted maximal effect; nearly all actives have a fitted effect of over 60% in size. The settings on record: TPO-dependent cell signaling reporter, antagonist mode. Summed up: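 Murine Ba/F3 cells stably expressing human TPO receptor and a Glycoprotein IIb promoter–luciferase reporter were IL-3-starved overnight, treated with compounds plus TPO (26 pM final, its EC50) for 24 hrs at 37 C, then read by luminescence.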

Experiment [10] has as its target Muscarinic acetylcholine receptor M1 (Rattus norvegicus) (UniProt P08482). Nature of the experiment: qHTS Assay for Antagonists of Acetylcholine Muscarinic M1 Receptor: Measurement of IP-One Response (AID 944). Further: nearly all actives have a fitted effect of over 75% in size. Further: potency means the concentration at half of the fitted maximal effect. In a few lines:
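CHO cells expressing rat M1 receptor, recovered overnight, were pre-incubated 10 min with compound, then stimulated 30 min with carbachol at EC80 (200 nM) in LiCl-containing buffer, pH 7.4. IP1 accumulation was read by HTRF (620/665 nm).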

The target in experiment [11] is Pyruvate kinase (Leishmania mexicana) (UniProt Q27686). Kind of experiment: qHTS Validation Assay for Inhibitors of Leishmania Mexicana Pyruvate Kinase (AID 945).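 Further: 0% = DMSO only neutral control wells.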 In a few lines:
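Luminescent ATP detection (PKLight) after a 1 h room-temperature reaction of 0.2 nM LmPYK E451W mutant with 0.5 mM PEP and 0.1 mM ADP at pH 7.2. Activity is normalized to DMSO-only control wells.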

Experiment [12] deals with Pyruvate kinase PKM (Homo sapiens) (UniProt P14618). Kind of experiment: qHTS Assay for Activators of Human Muscle Pyruvate Kinase (AID 954; active means well fitted curve in the direction sought with a large enough effect, not every such curve was filed as active;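 further: 0% = uninhibited enzyme and -100% = no enzyme or full thiadiazolimine inhibition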). Summed up: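 Enzyme was run at intermediate activity so both inhibitors and activators could be detected. ATP formed from ADP and PEP by 0.1 nM human PKM2 during a 1 h room-temperature incubation was quantified by coupled luciferase luminescence.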
Chain of Pyruvate kinase PKM (Homo sapiens) (P14618 whole entry, looked up): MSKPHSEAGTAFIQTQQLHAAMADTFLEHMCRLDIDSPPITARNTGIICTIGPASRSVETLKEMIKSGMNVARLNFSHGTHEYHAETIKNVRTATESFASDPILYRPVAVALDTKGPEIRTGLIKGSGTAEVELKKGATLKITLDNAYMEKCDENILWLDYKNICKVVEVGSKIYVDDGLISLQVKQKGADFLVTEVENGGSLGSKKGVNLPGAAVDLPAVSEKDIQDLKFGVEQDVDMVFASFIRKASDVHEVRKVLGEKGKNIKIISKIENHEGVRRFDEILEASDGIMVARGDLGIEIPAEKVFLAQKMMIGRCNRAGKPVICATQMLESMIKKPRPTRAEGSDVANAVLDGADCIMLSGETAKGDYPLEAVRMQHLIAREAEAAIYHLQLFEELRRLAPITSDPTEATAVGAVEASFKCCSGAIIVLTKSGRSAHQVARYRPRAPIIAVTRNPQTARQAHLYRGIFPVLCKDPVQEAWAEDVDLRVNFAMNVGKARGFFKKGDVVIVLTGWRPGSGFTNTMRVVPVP

Experiment [13] concerns the target Alpha-galactosidase (Coffea arabica) (UniProt Q42656). Nature of the experiment: Counterscreen for Glucocerebrosidase Inhibitors: qHTS Assay for Coffee Bean alpha-Galactosidase at pH 4.5 (AID 957).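 Further: plate controls were enzyme alone for no effect and no enzyme for full effect.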 Summed up: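 Green coffee bean enzyme (2 nM final) was incubated with compounds (0.7 nM to 77 uM) and 4-methylumbelliferyl alpha-D-galactopyranoside (80 uM final) in 50 mM citric acid, 0.005% Tween-20, pH 4.5, 20 min at room temperature; AC50 from Hill fits.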
On the technique in general: Counterscreens check selectivity or assay interference.

The target in experiment [14] is Alpha-galactosidase A (Homo sapiens) (UniProt P06280). Nature of the experiment: Counterscreen for Glucocerebrosidase Inhibitors: qHTS Assay for Human alpha-Galactosidase at pH 4.5 (AID 992). Further: 0% is about no effect. Summed up:
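Read-out is 4-methylumbelliferone fluorescence (365 nm excitation, 440 nm emission) after a pH 10 NaOH/glycine stop. Reactions held 2 nM enzyme and 80 uM substrate at pH 4.5 for 20 min at room temperature.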

The target in experiment [15] is alpha-glucosidase (Oryza sativa, rice) (UniProt Q653V4). Kind of experiment: Counterscreen for Glucocerebrosidase Inhibitors: qHTS Assay for Rice alpha-Glucosidase at pH 5.0 (AID 997).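 Further: 0% = full activity with enzyme and -100% = basal without enzyme.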 In a few lines: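 Rice alpha-glucosidase (4 nM final) with 400 uM 4-methylumbelliferyl-alpha-D-glucopyranoside in citrate buffer pH 5.0, 20 min at room temperature, stopped at pH 10; fluorescence 365/440 nm, compounds 0.7 nM–77 uM, AC50 from Hill fits.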

The target in experiment [16] is Alpha-galactosidase (Coffea arabica) (UniProt Q42656). Kind of experiment: Counterscreen for Glucocerebrosidase Inhibitors: qHTS Assay for Coffee Bean alpha-Galactosidase at pH 5.9 (AID 998).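 Further: plate controls were uninhibited enzyme for no effect and no-enzyme basal signal for full effect.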 In a few lines:
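Compounds were titrated from 0.7 nM to 77 uM against green coffee bean alpha-galactosidase (2 nM) using 80 uM fluorogenic 4-methylumbelliferyl substrate. After 20 min at room temperature, reactions were stopped at pH 10 and read by fluorescence.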

Experiment [17] deals with Guanine nucleotide-binding protein G(i) subunit alpha-1 (Homo sapiens) (UniProt P63096). Kind of experiment: qHTS Assay for Inhibitors of RGS12 GoLoco Motif Activity (Green Fluorophore) (AID 879).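 Further: 0% = labeled peptide with Gαi1 and full inhibition = labeled peptide alone without protein; negative values mean loss of peptide binding seen as reduced polarization.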 Summed up: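 Fluorescence polarization assay: 50 nM Gαi1 with 10 nM FITC-labeled RGS12 GoLoco peptide in 10 mM Tris pH 7.5, 150 mM NaCl, 0.1 mM GDP, 0.05% NP40, 10 min at room temperature with compound.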
Chain of Guanine nucleotide-binding protein G(i) subunit alpha-1 (Homo sapiens) (P63096 whole entry, looked up): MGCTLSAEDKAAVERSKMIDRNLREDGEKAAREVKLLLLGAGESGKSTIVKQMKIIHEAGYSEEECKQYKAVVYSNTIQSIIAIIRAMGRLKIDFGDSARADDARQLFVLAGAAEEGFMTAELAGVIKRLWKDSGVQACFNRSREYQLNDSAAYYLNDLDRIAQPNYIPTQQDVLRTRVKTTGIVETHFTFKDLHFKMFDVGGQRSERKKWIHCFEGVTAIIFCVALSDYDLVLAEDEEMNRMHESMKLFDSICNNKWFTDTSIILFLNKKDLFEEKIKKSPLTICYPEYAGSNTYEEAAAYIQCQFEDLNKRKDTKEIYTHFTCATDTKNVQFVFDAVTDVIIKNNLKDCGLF

Experiment [18] is described as follows: qHTS Assay for Identification of Small Molecule Agonists for Thrombopoietin (TPO) Signaling Pathway (AID 917). Further: on the % scale 0 is the no-effect control and ±100 the full control effect. In a few lines: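 We measured Glycoprotein IIb promoter–luciferase output in IL-3-starved Ba/F3 murine cells expressing the human TPO receptor after 24 hrs at 37 C with compounds and 26 pM TPO.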
Experiment [19] addresses Muscarinic acetylcholine receptor M1 (Rattus norvegicus) (UniProt P08482). Kind of experiment: qHTS Assay for Antagonists of Acetylcholine Muscarinic M1 Receptor: Kinetic Measurement of Intracellular Calcium Response (AID 943).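 Further: Fluo-4 calcium signal as peak divided by basal fluorescence over 4 min; nearly all actives have a fitted effect of over 75% in size.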 Summed up:
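CHO cells stably expressing rat M1 were loaded with no-wash Fluo-4 dye for 1 h at 37C, pre-incubated 10 min with compound, then challenged with EC80 carbachol (100 nM final); kinetic calcium read 4 min, peak/basal ratio.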

Experiment [20] has as its target Cytochrome P450 2D6 (Homo sapiens) (UniProt P10635). Kind of experiment: qHTS Assay for Inhibitors and Substrates of Cytochrome P450 2D6 (AID 891). Further: potency means the concentration at half of the fitted maximal effect; nearly all actives have a fitted effect of over 60% in size. Summed up:
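Human CYP2D6 (5 nM) with 30 uM Luciferin-ME EGE (at Km) in 100 mM KPO4, compound preincubated 10 min, then NADPH regeneration system for 60 min at room temperature. Luciferin read by luminescence; normalized to 1.43 uM quinidine.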

Chain of Alpha-galactosidase A (Homo sapiens) (P06280 whole entry, looked up): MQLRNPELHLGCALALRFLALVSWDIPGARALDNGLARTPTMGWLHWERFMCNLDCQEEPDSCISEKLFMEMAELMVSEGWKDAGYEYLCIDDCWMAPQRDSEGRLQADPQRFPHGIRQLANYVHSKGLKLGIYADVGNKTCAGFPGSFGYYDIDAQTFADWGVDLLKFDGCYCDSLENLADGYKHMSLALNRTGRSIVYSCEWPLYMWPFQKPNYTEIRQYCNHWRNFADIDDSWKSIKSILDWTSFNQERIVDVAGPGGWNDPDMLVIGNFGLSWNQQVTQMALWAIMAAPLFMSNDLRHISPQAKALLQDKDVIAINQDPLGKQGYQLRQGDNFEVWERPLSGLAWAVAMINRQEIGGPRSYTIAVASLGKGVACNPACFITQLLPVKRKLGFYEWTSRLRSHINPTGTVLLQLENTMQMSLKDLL
Chain of Pyruvate kinase (Leishmania mexicana) (Q27686 2-499 E452W): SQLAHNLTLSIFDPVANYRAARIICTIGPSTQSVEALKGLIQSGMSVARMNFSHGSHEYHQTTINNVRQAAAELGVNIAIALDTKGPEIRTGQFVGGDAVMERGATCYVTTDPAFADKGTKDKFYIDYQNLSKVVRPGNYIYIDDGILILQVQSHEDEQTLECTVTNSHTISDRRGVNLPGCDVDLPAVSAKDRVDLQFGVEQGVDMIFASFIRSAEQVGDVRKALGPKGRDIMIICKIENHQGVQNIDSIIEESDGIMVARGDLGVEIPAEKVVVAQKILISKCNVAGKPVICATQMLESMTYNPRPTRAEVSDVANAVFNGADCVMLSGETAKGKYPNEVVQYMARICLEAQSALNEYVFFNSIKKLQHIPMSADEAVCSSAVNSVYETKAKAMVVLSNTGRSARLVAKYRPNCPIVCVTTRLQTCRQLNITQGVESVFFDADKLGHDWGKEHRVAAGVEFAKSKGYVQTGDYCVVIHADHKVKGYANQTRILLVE
Chain of Alpha-galactosidase (Coffea arabica) (Q42656 whole entry, looked up): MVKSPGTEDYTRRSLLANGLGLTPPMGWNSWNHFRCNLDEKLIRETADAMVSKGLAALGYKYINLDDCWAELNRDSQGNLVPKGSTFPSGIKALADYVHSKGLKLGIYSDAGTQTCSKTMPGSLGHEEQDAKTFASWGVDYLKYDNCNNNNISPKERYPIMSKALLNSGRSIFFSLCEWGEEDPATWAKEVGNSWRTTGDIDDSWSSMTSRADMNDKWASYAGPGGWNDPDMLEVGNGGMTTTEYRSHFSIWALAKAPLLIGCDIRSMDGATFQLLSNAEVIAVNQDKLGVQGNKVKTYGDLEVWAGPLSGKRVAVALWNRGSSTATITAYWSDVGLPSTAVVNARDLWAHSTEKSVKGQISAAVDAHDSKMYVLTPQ
Chain of 3',5'-cyclic-AMP phosphodiesterase 4B (Homo sapiens) (Q07343 whole entry, looked up): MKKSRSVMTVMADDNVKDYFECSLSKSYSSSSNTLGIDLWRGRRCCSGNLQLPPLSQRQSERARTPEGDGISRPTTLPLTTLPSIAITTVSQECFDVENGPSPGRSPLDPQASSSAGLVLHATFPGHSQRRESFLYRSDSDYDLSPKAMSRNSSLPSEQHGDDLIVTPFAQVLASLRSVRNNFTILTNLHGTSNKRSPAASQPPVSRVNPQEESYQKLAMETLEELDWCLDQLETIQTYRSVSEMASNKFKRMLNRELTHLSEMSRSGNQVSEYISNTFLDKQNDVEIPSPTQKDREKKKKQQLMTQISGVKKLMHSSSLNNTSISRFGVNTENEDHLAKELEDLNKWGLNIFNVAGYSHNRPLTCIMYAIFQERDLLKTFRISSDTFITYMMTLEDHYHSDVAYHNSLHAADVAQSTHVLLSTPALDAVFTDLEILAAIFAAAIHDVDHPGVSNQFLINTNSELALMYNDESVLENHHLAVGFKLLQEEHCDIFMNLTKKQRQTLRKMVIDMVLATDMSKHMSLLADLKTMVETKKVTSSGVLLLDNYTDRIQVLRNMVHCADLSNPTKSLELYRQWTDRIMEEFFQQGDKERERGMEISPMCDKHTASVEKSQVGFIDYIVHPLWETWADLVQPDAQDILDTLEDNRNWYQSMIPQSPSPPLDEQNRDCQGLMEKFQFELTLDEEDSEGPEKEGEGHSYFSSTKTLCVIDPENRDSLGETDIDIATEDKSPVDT
Chain of Muscarinic acetylcholine receptor M1 (Rattus norvegicus) (P08482 whole entry, looked up): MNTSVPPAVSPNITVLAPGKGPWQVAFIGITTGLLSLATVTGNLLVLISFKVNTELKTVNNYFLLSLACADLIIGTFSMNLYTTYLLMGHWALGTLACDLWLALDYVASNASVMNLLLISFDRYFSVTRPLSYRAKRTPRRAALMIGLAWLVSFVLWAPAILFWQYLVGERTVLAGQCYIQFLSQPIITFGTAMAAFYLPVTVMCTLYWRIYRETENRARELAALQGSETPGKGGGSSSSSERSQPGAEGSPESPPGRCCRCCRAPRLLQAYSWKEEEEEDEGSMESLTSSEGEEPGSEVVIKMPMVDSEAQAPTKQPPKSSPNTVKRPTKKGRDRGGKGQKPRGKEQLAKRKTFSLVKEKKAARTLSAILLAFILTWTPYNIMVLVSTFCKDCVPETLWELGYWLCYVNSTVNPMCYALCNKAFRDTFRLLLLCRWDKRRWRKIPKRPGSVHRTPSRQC
Chain of Cytochrome P450 1A2 (Homo sapiens) (P05177 whole entry, looked up): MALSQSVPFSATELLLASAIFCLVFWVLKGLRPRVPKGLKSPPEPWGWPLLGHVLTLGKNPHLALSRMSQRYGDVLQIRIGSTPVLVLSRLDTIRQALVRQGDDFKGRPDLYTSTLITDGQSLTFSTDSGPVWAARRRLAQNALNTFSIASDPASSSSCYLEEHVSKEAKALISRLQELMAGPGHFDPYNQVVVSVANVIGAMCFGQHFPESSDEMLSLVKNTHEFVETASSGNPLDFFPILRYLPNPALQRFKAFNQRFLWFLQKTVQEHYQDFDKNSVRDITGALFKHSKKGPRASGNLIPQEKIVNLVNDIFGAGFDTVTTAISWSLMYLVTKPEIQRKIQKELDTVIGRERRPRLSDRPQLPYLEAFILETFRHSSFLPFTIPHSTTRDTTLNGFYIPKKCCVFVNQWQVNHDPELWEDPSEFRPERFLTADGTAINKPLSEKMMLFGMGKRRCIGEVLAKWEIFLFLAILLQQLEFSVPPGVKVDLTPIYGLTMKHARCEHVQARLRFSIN

With `Cn1c(O)c(C=NCCCNC2CCCCC2)c(=O)n(C)c1=O`, the activity change, negative = inhibition in experiment [1] was 3.35%; in experiment [2], -13.3%. Moreover, in experiment [3], the outcome was inactive. Besides, in experiment [4], the Potency was greater than 20.6 µM.
Regarding `CCCN1CCc2cccc3c2[C@@H]1Cc1ccc(O)c(O)c1-3`, the activity change, negative = inhibition in experiment [1] was 6.42% [at 38 µM]. The Potency is 3.98 µM (active) in experiment [5], greater than 46 µM in experiment [4], greater than 46 µM in experiment [6] and 12.6 µM (active) in [9]. In addition, the call in experiment [3], in experiment [7], in experiment [12], in experiment [13], in [14] and in experiment [15] was inactive. The call in experiment [16] was inactive. The Potency result in experiment [8], in experiment [10] and in [11] was “inactive” throughout.
With `CCCN1CCC[C@H](c2cccc(C#N)c2)C1`, in experiment [1], the activity change, negative = inhibition was 7.99% [at 38 µM]. In addition, the Potency entry in [5], in experiment [17] and in experiment [11] was “inactive” throughout. Moreover, the compound was classed as inactive in [3], in [7], in experiment [18], in experiment [12], in experiment [13] and in experiment [14]. In addition, the compound was called inactive in experiment [15] and in experiment [16]. Moreover, the Potency was greater than 46 µM in experiment [4], greater than 46 µM in experiment [6] and 11.2 µM (active) in [10].
In the case of `N[C@@H]1CCc2cc(O)c(O)cc2C1`, the results for the activity change, negative = inhibition in experiment [1] and in experiment [2] were -9.85% [at 38 µM] and -2.09% [at 38 µM], respectively. Besides, the Potency result in experiment [5], in experiment [17], in [19], in experiment [10] and in experiment [11] was “inactive” throughout. Also, the compound was classed as inactive in experiment [3], in experiment [7], in experiment [12], in [13], in experiment [14] and in experiment [15]. In experiment [16], the compound was called inactive. For the same compound, the Potency is greater than 46 µM in experiment [4], greater than 46 µM in experiment [6] and 10 µM (active) in experiment [9].
For the compound `COc1ccc2[nH]c3c(c2c1)CCN=C3C`, in experiment [1], the activity change, negative = inhibition was -4.7%. In addition, the Potency in [5] was 1.58 µM (active); in experiment [4], greater than 20.6 µM; in experiment [6] it was greater than 20.6 µM; in [20], 0.631 µM (active). For the same compound, the call in experiment [3] and in experiment [7] was inactive. In addition, the Potency entry in experiment [8] was “inactive”.
